{"source": "PubChem BioAssay (Tox21)", "note": "Inconclusive results are not listed. Where a call stands in place of a potency, no number is given. Calls of active or inactive are those of the source. Calls follow the shape of the full dose curve.", "data": [{"test": "p53 small molecule agonists, cell-based qHTS assay with rat liver microsomes: qHTS cell viability counter screen (AID 1963580); also: nearly all actives have a fitted effect of over 45% in size", "conditions": "p53RE-bla HCT-116 + rat microsomes, ATP viability, 16 h; series mostly up to 66 µM", "from_the_text": "National Center for Advancing Translational Sciences [NCATS]\nDivision of Preclinical Innovation [DPI]\nU.S. Environmental Protection Agency [EPA]\nNational Institutes of Environmental Health Sciences [NIEHS]\nNational Toxicology Program [NTP]\nU.S. Food and Drug Administration [FDA]\np53, a tumor suppressor protein, is activated following cellular insult, including DNA damage and other cellular stresses. The activation of p53 regulates cell fate by inducing DNA repair, cell cycle arrest, apoptosis, or cellular senescence. The activation of p53, therefore, is a good indicator of DNA damage and other cellular stresses. The CellSensor p53RE-bla HCT-116 cell line contains a stably integrated beta-lactamase reporter gene under control of the p53 response elements. The activation of the reporter gene under culture conditions can be detected by fluorescence intensity. This cell line was used to screen the Tox21 10K compound library in the condition of presence of rat liver microsomes and to identify agonists that activate the p53 signaling pathway after in vitro metabolic activation (Ooka et al., Archive of Toxicology 96:1975-1987, 2022). The cytotoxicity of the Tox21 compound library against the p53 RE-bla HCT-116 cell line was tested in parallel by measuring the intra cellular ATP content in the same wells.\nTox21 Assay Protocol Summary:\nThe p53RE-bla cells were dispensed at 4,000cells/3ul/well in 1536-well black-clear bottom plates. After the assay plates were incubated at 37 C, 5% CO2 incubator for 5 hours, 23 nL of compounds dissolved in DMSO, positive controls or DMSO only was transferred to the assay plate. Following compound addition, 3 uL of rat liver microsomes (Molecular Toxicology, Boone, NC) at final concentration of 0.5 mg/mL and 1uL of B-Nicotinamide adenine dinucleotide 2'-phosphate (NADPH) at final concentration of 0.5 mg/mL were transferred to the assay plate. The plates were incubated at 37 C for 16 hours. 1 uL of LiveBLAzer detection mixture was added to each well and the plates were incubated at room temperature in the dark for 2 h. Fluorescence intensity at 460 and 530 nm emission and 405 nm excitation were measured by an Envision plate reader. For cell viability readout that measures cytotoxicity, 4 ul/well of CellTiter-Glo reagent was added into the assay plates using a Flying Reagent Dispenser. After 30 min incubation at room temperature, the luminescence intensity in the plates was measured using a ViewLux plate reader.", "values": [{"smiles": "CC(C)(c1cc(Br)c(OCC(Br)CBr)c(Br)c1)c1cc(Br)c(OCC(Br)CBr)c(Br)c1", "note": "(stereo not given)", "Potency": "inactive"}, {"smiles": "CC1COc2ccccc2N1", "note": "(stereo not given)", "Potency": "inactive"}, {"smiles": "CNCCO", "Potency": "inactive"}, {"smiles": "NCc1ccc(S(N)(=O)=O)cc1", "Potency": "inactive"}, {"smiles": "CCOC(=O)NCCC[Si](OCC)(OCC)OCC", "Potency": "inactive"}, {"smiles": "OCC1CC2CC1C1CCC(CO)C21", "note": "(stereo not given)", "Potency": "inactive"}, {"smiles": "CC(C)CCCCCOC(=O)CS", "Potency": "inactive"}, {"smiles": "CN(C1CCCCC1)S(=O)(=O)c1ccccc1N", "Potency": "inactive"}, {"smiles": "CC(=O)C(C)O", "note": "(stereo not given)", "Potency": "inactive"}, {"smiles": "O=C(C(=O)c1ccccc1)c1ccccc1", "Potency": "inactive"}, {"smiles": "CO/N=C(/C(=O)N[C@@H]1C(=O)N2C(C(=O)O)=C(COC(N)=O)CS[C@H]12)c1ccco1", "Potency": "inactive"}, {"smiles": "NC(=Nc1ccccc1)Nc1ccccc1", "Potency": "inactive"}, {"smiles": "O=C(O)c1ccco1", "Potency": "inactive"}, {"smiles": "Clc1ccc2c(c1)Nc1ccccc1S2", "Potency": "inactive"}, {"smiles": "NC(=O)Cc1cccc2ccccc12", "Potency": "inactive"}, {"smiles": "Cn1c(=O)c2c(ncn2C)n(C)c1=O", "Potency": "inactive"}, {"smiles": "CCC(C)(C)C1CCC(OC)CC1", "note": "(stereo not given)", "Potency": "inactive"}, {"smiles": "C/C=C/C(=O)O", "Potency": "inactive"}, {"smiles": "CC(C)(C)NCCO", "Potency": "inactive"}, {"smiles": "CC(C)CNCC(C)C", "Potency": "inactive"}, {"smiles": "CCCCC1CCC(O)CC1", "note": "(stereo not given)", "Potency": "inactive"}, {"smiles": "c1ccc2sc(SSN3CCOCC3)nc2c1", "Potency": "inactive"}, {"smiles": "COC(=O)c1ccc(C)cc1C1=NC(C)(C(C)C)C(=O)N1", "note": "(stereo not given)", "Potency": "inactive"}, {"smiles": "CC12CCC(C(=O)C1=O)C2(C)C", "note": "(stereo not given)", "Potency": "inactive"}, {"smiles": "CC(=O)c1ccccc1O", "Potency": "inactive"}, {"smiles": "Oc1ccc(OCc2ccccc2)cc1", "Potency": "inactive"}, {"smiles": "Nc1cccc(N)n1", "Potency": "inactive"}, {"smiles": "COC(=O)c1ccc2cc(C(=O)OC)ccc2c1", "activity change, negative = cytotoxicity": "-1.51% [at 13.5 µM] (inactive)"}, {"smiles": "CC(=O)[O][Al][O]C(C)=O", "Potency": "inactive"}, {"smiles": "CCOC(=O)CC(C)=O", "Potency": "inactive"}, {"smiles": "CNC1(C)C2CCC(C2)C1(C)C", "note": "(stereo not given)", "Potency": "inactive"}, {"smiles": "O=C1OC[C@H](Cc2cccc(O)c2)[C@H]1Cc1cccc(O)c1", "Potency": "inactive"}, {"smiles": "CCCCc1ccc(Cl)cc1", "Potency": "inactive"}, {"smiles": "CCN1C(=O)c2ccccc2C1Nc1ccc(OCCN2CCCCC2)cc1", "note": "(stereo not given)", "Potency": "inactive"}, {"smiles": "CC1=CC[C@@H]2C[C@H]1C2(C)C", "activity change, negative = cytotoxicity": "4.85% [at 13.5 µM] (inactive)"}, {"smiles": "NC(=O)Nc1ccc(Cl)cc1", "Potency": "inactive"}, {"smiles": "O=C(O)c1cc2ccccc2nc1C(=O)O", "Potency": "inactive"}, {"smiles": "O=C(O)[C@@H]1[C@H]2C[C@H]3c4[nH]c5ccccc5c4CCN3C[C@@H]2CC[C@@H]1O", "Potency": "inactive"}, {"smiles": "C[N+]1([O-])CCOCC1", "Potency": "inactive"}, {"smiles": "O=C(O)c1ccc(O)cc1O", "Potency": "inactive"}]}]}
